# Laboratory results reported in PubChem BioAssay.
# A number with no mark means an inactive call.
# System: XIP peptide (Xip251-270) binding
# Test: XIP fragment 251-270 binding compounds – biochemical, small-molecule microarray, fluorescence 635/667 nm, 0.1 µg/mL protein, primary screen (AID 1182)
# Settings: fluorescent protein binding, 635 nm, higher = more signal, called active from +8 up or from −8 down
row,SMILES,composite z-score
1,CCOC(=O)[C@H](Cc1ccccc1)NC(=O)CCC1CC(OC(=O)NCc2cccc3ccccc23)CC2(CCCC(COC(=O)NCCc3ccccc3OC)O2)O1 (stereo partly specified),0.248
2,C#CCCCON=C1[C@H]2CCn3c(=O)n(Cc4cc5c(cc4Cl)OCO5)c(=O)n3[C@H]2[C@H](O)[C@@H]2O[C@H]12,-0.18
3,CC1(C)O[C@H]2O[C@H]([C@H](O)CON=C3[C@H]4CCn5c(=O)n(-c6ccccc6)c(=O)n5[C@H]4[C@H](O)[C@@H]4O[C@H]34)[C@H](O)[C@H]2O1,0.469
4,O=C1C[C@@H](O)[C@@H](O)[C@@H]2[C@@H]3C(=O)N(C4CCCCC4)C(=O)[C@@H]3CC[C@@H]12,-0.08
5,O=C(NN=C1C[C@@H](O)[C@@H](O)[C@@H]2[C@@H]3C(=O)N(Cc4ccccc4)C(=O)[C@@H]3CC[C@H]12)OCc1ccccc1,-0.578
6,CO[C@@H]1[C@H](O)CO[C@H]1C=Cc1ccccc1,-0.553
7,COC(=O)C1=C(C)N(Cc2ccccc2)C2=C3C(=O)OCC[C@@H]3[C@@](O)(C(=O)OC)C(=O)N2[C@@H]1c1ccccc1,0.75
8,CO[C@@H]1C=CCC(=O)N[C@@H](C)C(=O)OC[C@@H](NS(=O)(=O)c2ccc(C)cc2)[C@H](C)C=CCC(=O)OC[C@H]1C,-0.778
9,O=C(NN=C1C[C@@H](O)[C@@H](O)[C@@H]2[C@@H]3C(=O)N(c4ccc(F)cc4F)C(=O)[C@@H]3CC[C@H]12)OCc1ccccc1,0.081
10,CC(C)=CCCC(C)=CCON=C1C[C@@H](O)[C@@H](O)[C@@H]2[C@@H]3C(=O)N(C4CCCCC4)C(=O)[C@@H]3CC[C@H]12,1.45
11,O=C1[C@H]2CCn3c(=O)n(-c4ccccc4)c(=O)n3[C@H]2[C@H](O)[C@@H]2O[C@H]12,-0.0756
12,COC(=O)C(C(=O)OC)C1CCCC(=O)C1 (stereo unspecified),-0.0977
13,COc1ccc(OC[C@H]2CN3[C@@H](CC[C@@H](C)[C@@H]3c3ccc(Br)cc3)C(=O)O2)cc1,-0.192
14,CC(CCN1CCCc2nc(C)c(C)cc21)=NO[C@H](C)c1cn([C@@H]2COC[C@H]2O)nn1,-0.0434
15,C#CCCCON=C1C[C@@H](O)[C@@H](O)[C@@H]2[C@@H]3C(=O)N(C4CCCCC4)C(=O)[C@@H]3CC[C@@H]12,0.481
16,O=C1C2=CC[C@H]3C(=O)N(Cc4ccccc4)C(=O)[C@H]3[C@H]2[C@H](O)[C@@H]2O[C@H]12,0.409
17,C[C@H]1CC[C@@H](C(=O)O)N[C@@H]1c1ccc(C#Cc2ccccc2)cc1,-0.125
18,COC(=O)[C@H](C)NC(=O)CCC1CC(OC(=O)NCc2ccc3c(c2)OCO3)CC2(CCCC(COC(=O)NCCC(C)C)O2)O1 (stereo partly specified),1.11

row,SMILES,composite z-score
1,CC(C)[C@@H](OCc1ccccc1)[C@H](C)C=NO[C@@H](C)c1cn([C@H](CO)Cc2ccccc2)nn1,0.334
2,CC#CCOCCC=C1c2ccccc2[C@@H](OC)[C@@H]1C,0.772
3,CC(C)(C)N1C(=O)[C@H]2[C@H]3[C@H](O)[C@H](O)CC(=NOC[C@@H](O)COCc4ccco4)[C@@H]3CC[C@H]2C1=O,-0.484
4,CCOC(=O)[C@H](Cc1ccccc1)NC(=O)CCC1CC(OC(=O)NCc2ccc3c(c2)OCO3)CC2(CCCC(COC(=O)NCCOC)O2)O1 (stereo partly specified),0.247
5,CO[C@@H]1COC(=O)CC=C[C@H](C)[C@H](OC)COC(=O)[C@@H]2CCCN2C(=O)CC=C[C@H]1C,0.233
6,CC(C)=CCCC(C)=CCON=C1C[C@@H](O)[C@@H](O)[C@@H]2[C@@H]3C(=O)N(Cc4ccc5c(c4)OCO5)C(=O)[C@@H]3CC[C@H]12,0.165
7,O=C1CCCC=C1C(O)COCc1ccccc1 (stereo unspecified),0.253
8,CC(C)(C)N1C(=O)[C@H]2[C@H]3[C@H](O)[C@H](O)CC(=NNC(=O)OCc4ccccc4)[C@@H]3CC[C@H]2C1=O,0.0863
9,O=C1C2=CC[C@H]3C(=O)N(c4ccc(F)cc4F)C(=O)[C@H]3[C@H]2[C@H](O)[C@@H]2O[C@H]12,-0.196
10,CC(CCN1CCCc2nc(C)c(C)cc21)=NO[C@@H](C)c1cn([C@H](CO)Cc2ccccc2)nn1,0.51
11,CCOC(=O)[C@H](CC(C)C)NC(=O)CCC1CC(OC(=O)NCc2ccc3c(c2)OCO3)CC2(CCCC(COC(=O)NCCOC)O2)O1 (stereo partly specified),0.685
12,COCCNC(=O)OCC1CCCC2(CC(OC(=O)NCc3cccc4ccccc34)CC(CCC(=O)N[C@@H](C)C(=O)OC)O2)O1 (stereo partly specified),0.505
13,COC(=O)CC=C[C@@H](C)[C@@H](C=NOC(C)CN1CCCCc2nc(C)c(C)cc21)NS(=O)(=O)c1ccc(C)cc1 (stereo partly specified),-0.598
14,CCOC(=O)[C@H](CC(C)C)NC(=O)CCC1CC(OC(=O)NCc2ccc3c(c2)OCO3)CC2(CCCC(COC(=O)NCCOc3ccccc3)O2)O1 (stereo partly specified),0.24
15,CCN1C(=O)[C@H]2[C@H]3[C@H](O)[C@H](O)CC(=NO[C@H](C)c4cn([C@H](CO)Cc5ccccc5)nn4)[C@@H]3CC[C@H]2C1=O,1.66
16,C=CC[C@@H]1C=CC(ON=C(C)C)[C@@H](CO)O1 (stereo partly specified),-0.649
17,CCOC(=O)[C@H](CC(C)C)NC(=O)CCC1CC(OC(=O)NCc2ccc3c(c2)OCO3)CC2(CCCC(COC(=O)NCCc3ccccc3OC)O2)O1 (stereo partly specified),0.677
18,COC(=O)[C@H](Cc1ccccc1)NC(=O)[C@@H](C)CO,-0.285
